Shown are actives, neighbours in structure and some others; about 21% of the full set was active somewhere.
Shiga inhibitor = inhibitors of Shiga toxin in Vero cells; Vero cells, Shiga toxin protein synthesis inhibition reporter; inhibition, % at 38.7 µM; hit rate 9.2% among 290,000; in the data active = inhibition mostly above about 28%, no sharp cut-off; inactive = mostly below about 43%
Pf growth 48h = P. falciparum growth inhibition at 48 hours (one generation); P. falciparum luciferase growth in erythrocytes, 48 h; AID 504832; Potency, µM (titrated, usually from 28.7 µM), actives largely listed as inhibitors; hit rate 5.9% among 310,000
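Luciferase-expressing P. falciparum in infected erythrocytes (2% hematocrit, 0.1% parasitemia final) in RPMI 1640/0.5% Albumax were exposed to compound for 48 hours at 37 C, 5% CO2; growth read as luminescence.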
Cycloheximide cs = counter-screen for Shiga toxin inhibitors: cycloheximide protein synthesis inhibition. cell reporter, cycloheximide protein synthesis inhibition counterscreen. hit rate 12% among 300,000. max response, %; in the data active = max response mostly above about 13%, no sharp cut-off; inactive = mostly below about 14%; note: read at 38.3 µM for the half of the compounds with a filed dose
Pf growth 96h = P. falciparum growth inhibition at 96 hours; P. falciparum luciferase reporter growth, 96 h; Potency, µM (top dose mostly 28.7 µM), usual class: inhibitors; hit rate 6.9% among 320,000
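Luminescence readout: decreased luciferase signal marks inhibited growth of reporter-expressing P. falciparum in infected red cells (2% hematocrit, 0.05% parasitemia final), exposed to compound two generations (96 h, 37 C, 5% CO2).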
Of the large screens only hits and unclear results are named; the others gave an inactive call. Unless noted, calls come from the whole dose curve; as a rule, active = well fitted inhibition curve with a large enough effect; inconclusive = small, poorly fitted or top-dose-only effect, or another doubt; inactive = no such curve, though single readings can be large or run the other way.

COc1ccc(NS(=O)(=O)c2cccc(NC(=O)CCS(=O)(=O)c3ccccc3)c2)cc1	Pf growth 96h inconclusive
CC(NC(=O)CN1CCc2ccccc21)c1ccccc1 (stereo unspecified)	Pf growth 96h inconclusive
O=C(CC1Sc2ccccc2NC1=O)Nc1cccc(-c2nnc3n2CCCCC3)c1 (stereo unspecified)	Shiga inhibitor 97, Pf growth 48h 9.3µM, Pf growth 96h 13µM
N#Cc1cccc(NC(=O)Cc2ccccc2)c1	Pf growth 96h inconclusive
O=S(=O)(Nc1ccc(C(F)(F)F)cn1)c1ccccc1	none
Cc1cc(O)c(C(C)C)cc1N=C1CSC(=O)N1	none
CCCCCc1ccc(-c2cn(Cc3ccc([N+](=O)[O-])cc3)nn2)cc1	Pf growth 96h inconclusive
COC(=O)CCNC(=O)Cn1cnc2sc3c(c2c1=O)CCCC3	none
CC1CCN(c2c(NCc3ccc(C(=O)NCCc4ccc(Cl)cc4)cc3)c(=O)c2=O)CC1	Pf growth 48h inconclusive, Pf growth 96h 8.28µM
CNc1c(NS(=O)(=O)c2cc(OC)ccc2OC)c(=O)oc2ccccc12	Pf growth 48h inconclusive
COc1ccc(NC(=O)Nc2cccc([N+](=O)[O-])c2)cc1Cl	Pf growth 48h 6.6µM, Cycloheximide cs 30
Brc1ccc(CSc2nnc(-c3ccco3)o2)cc1	Shiga inhibitor 69, Cycloheximide cs 63
Cc1ccc(S(=O)(=O)Nc2cc(Cl)ccc2-n2cncn2)cc1	none (no result: Shiga inhibitor, Cycloheximide cs)
Cc1c(C(=O)Nc2cccc(Cl)c2)c2ccccn2c1CCc1ccncc1	Shiga inhibitor 37.1, Pf growth 96h inconclusive
CC1CCCCN1Cc1nc2ccccc2c(=O)[nH]1 (stereo unspecified)	Pf growth 96h 0.019µM
O=C(Nc1ccccc1Cl)C1CC(=O)n2c(nc3ccccc32)N1 (stereo unspecified)	none
CCOc1cc(/C=N/Nc2ccc(C(=O)O)cc2)ccc1OC(=O)c1ccccc1C	Cycloheximide cs 42
CCCc1cc(C(=O)Cc2ccc(C(=O)OCC)o2)c(O)cc1O	Pf growth 48h 12µM, Pf growth 96h 12µM
Cc1ccc(C)c(COC(=O)c2cc(S(=O)(=O)N3CCCCC3)ccc2N2CCOCC2)c1	Pf growth 48h 15µM, Pf growth 96h inconclusive (no result: Shiga inhibitor, Cycloheximide cs)
O=C(C[n+]1ccccc1)Nc1ccccc1Br	Shiga inhibitor 53, Cycloheximide cs 24
O=C(CCN1C(=O)c2cccc3cccc(c23)C1=O)N1CCOCC1	Shiga inhibitor 94, Cycloheximide cs 26, Pf growth 96h inconclusive
COc1ccc(/C=C/CN2CCCC(CCC(=O)NCc3ccc(F)c(F)c3)C2)cc1 (stereo unspecified)	Pf growth 48h 13.1µM
O=C(Nc1nnc(CCN2CCCCC2)s1)c1ccccc1Cl	none
COc1ccc(Oc2nc(-c3ccccc3)ncc2S(=O)(=O)c2ccccc2)cc1	Pf growth 48h 15µM, Pf growth 96h inconclusive
COC(=O)CCC/C=C1/SCC(NC(=O)c2ccccc2)C1O (stereo unspecified)	Pf growth 96h inconclusive
Fc1ccc(CSc2nsc(SCc3ccc(F)cc3)n2)cc1	none (no result: Pf growth 96h)
COC(=O)c1cc(S(=O)(=O)N2CCCCCC2)c[nH]1	none
COc1cccc(OC)c1C(=O)Nc1ccnn1C	none
Cc1ccc(Nc2nnc(SCc3cc(=O)n4ccsc4n3)s2)c(C)c1	Pf growth 48h 6.57µM, Pf growth 96h 4.65µM
CCCCCCCC(=O)Nc1cc(C(=O)NCc2ccc(C)cc2)ccc1N1CCC2(CC1)CC(c1ccccc1)=NO2	Pf growth 96h inconclusive
Nc1nc(N)nc(-c2ccc(Oc3ccccc3)cc2)n1	none (no result: Pf growth 48h)
CCn1cc(C(=O)Nc2ccc(OC)c(S(=O)(=O)N3CCCCC3)c2)c(=O)c2ccc(C)nc21	none
CCOC(=O)C1=C(C)N=c2s/c(=C/c3cccc([N+](=O)[O-])c3O)c(=O)n2C1c1cc(OC)c(OC)c(OC)c1 (stereo unspecified)	Pf growth 48h 1µM, Pf growth 96h inconclusive
Cc1ccc(Oc2ncccc2NC(=O)CC2(CC(=O)O)CCCC2)c2c1CCC2	Pf growth 48h inconclusive
O=C(CCC(=O)c1cccs1)OCC(=O)c1ccccc1F	Pf growth 96h inconclusive (no result: Shiga inhibitor, Cycloheximide cs)
Clc1cc(Cl)c(OCCCCn2cncn2)c(Cl)c1	Pf growth 96h 0.29µM
Cc1ccc(NC(=O)COC(=O)c2ccn(C)n2)cc1	Cycloheximide cs 20.0
Cc1ccc(S(=O)(=O)Nc2ccc(-c3ccc4nncn4n3)cc2)cc1	Pf growth 96h inconclusive (no result: Shiga inhibitor, Cycloheximide cs)
COc1cc(NC(=O)CN(C)S(=O)(=O)c2ccc3c(c2)CC(C)N3C(C)=O)cc(OC)c1OC (stereo unspecified)	Pf growth 96h inconclusive
CCc1ccc(Nc2nnc(SCc3cc(=O)n4ccsc4n3)s2)cc1	none (no result: Pf growth 96h)
COc1ccc(CCn2cnc3c([nH]c4ccccc43)c2=O)cc1	none
O=S(=O)(c1ccccc1)N1CCN(S(=O)(=O)c2ccc(F)cc2)CC1	Pf growth 96h 10.4µM (no result: Shiga inhibitor)
COc1ccc2c(c1)-c1nc(/N=C/c3ccc(O)cc3)sc1CC2	Pf growth 96h 4.1µM
CC(=O)Oc1ccc2ccccc2c1C(NC(=O)C(C)C)c1cccc([N+](=O)[O-])c1 (stereo unspecified)	Pf growth 48h 1.85µM (no result: Pf growth 96h)
CC(C)N(C(=O)Nc1ccc2nccnc2c1)C(C)C	none
O=C(Cn1nc2n(c1=O)-c1ccccc1SC2)N/N=C/c1cccnc1	Pf growth 96h inconclusive
NCCCC(N)CC(=O)NCC1NC(=O)C(CO)NC(=O)C(N)CNC(=O)C(C2CCN=C(N)N2)NC(=O)/C(=C/NC(N)=O)NC1=O (stereo unspecified)	none (no result: Shiga inhibitor, Cycloheximide cs)
Oc1ccc(CN2CCCc3ccccc32)c2cccnc12	Pf growth 48h 13µM
CCOC(=O)c1c(-c2ccc(C)o2)csc1NC(=O)CN1CCOCC1	Pf growth 96h inconclusive (no result: Pf growth 48h)
COc1cccc(CNC(=O)Nc2cccs2)c1	Shiga inhibitor 64, Cycloheximide cs 33, Pf growth 96h inconclusive
C=CCN1C(=CCO)[C@H]2C[C@H]3[C@@H]1CC[C@@]31c3ccccc3N3C=C4[C@@H]5N(/C=C/2[C@H]31)c1ccccc1[C@]51CC[C@H]2[C@H]1C[C@@H]4/C(=C/CO)N2CC=C	none (no result: Shiga inhibitor, Cycloheximide cs)
O=C(COC(=O)COc1ccccc1F)NCCc1ccc(F)cc1	none (no result: Shiga inhibitor, Cycloheximide cs)
Cc1cc(-c2nc(-c3ccncc3)no2)ccc1[N+](=O)[O-]	Shiga inhibitor 88.5, Cycloheximide cs 32.8 (no result: Pf growth 48h)
CC(C)Oc1ccc(C(=O)Nc2ncn[nH]2)cc1	Pf growth 96h 10µM
COc1cc(/C=N/c2oc(C)c(C)c2C#N)cc(Br)c1O	none
Cc1csc(-c2coc3cc(O)cc(C)c3c2=O)n1	Shiga inhibitor 107.7, Cycloheximide cs 30.5

Source: PubChem
